# From PubChem BioAssay
# HTT aggregate – reduces HttQ103-GFP aggregates in PC12 cells; PC12 HttQ103-GFP aggregates, Acumen cytometry, 40 h; Potency, µM (highest dose often 46.1 µM), most hits filed as inhibitors; 220,000 tested, 1.1% active; note: nearly all actives have a fitted effect of over 60% in size
#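 Read-out: GFP aggregate count by laser scanning cytometer (488 nm excitation, 500-530 nm emission, 1–25 µm objects >6 SD above background). Cells: PC12, inducible HTTex1-Q103-GFP, 100 nM tebufenozide; compounds titrated.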
# HTT ATP protect – protects HTT-Q103 PC12 cells, measured by ATP. Potency, µM (doses to about 56.4 µM), actives largely listed as activators. PC12 HTT-Q103 induced, cytoprotection, ATP luminescence, 40 h. 230,000 tested, 0.14% active; note: nearly all actives have a fitted effect of over 45% in size
#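 ATP quantification (ATPlite) reports survival of PC12 cells in which tebufenozide, 100 nM final, switches on Htt exon 1 with 103 glutamines linked to GFP; compounds are titrated.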
# ALDH1A1 inh – blocks purified human ALDH1A1 activity | Potency, µM (series often up to 75.3 µM), usual class: inhibitors | Purified ALDH1A1, NADH fluorescence, propionaldehyde substrate | P00352 | 220,000 tested, 7.3% active; active = well fitted inhibition curve with a large enough effect, not every such curve was filed as active; inconclusive = small, poorly fitted or top-dose-only effect, or another doubt; inactive = no such curve, though single readings can be large or run the other way
# Target sequence (P00352 whole entry, looked up): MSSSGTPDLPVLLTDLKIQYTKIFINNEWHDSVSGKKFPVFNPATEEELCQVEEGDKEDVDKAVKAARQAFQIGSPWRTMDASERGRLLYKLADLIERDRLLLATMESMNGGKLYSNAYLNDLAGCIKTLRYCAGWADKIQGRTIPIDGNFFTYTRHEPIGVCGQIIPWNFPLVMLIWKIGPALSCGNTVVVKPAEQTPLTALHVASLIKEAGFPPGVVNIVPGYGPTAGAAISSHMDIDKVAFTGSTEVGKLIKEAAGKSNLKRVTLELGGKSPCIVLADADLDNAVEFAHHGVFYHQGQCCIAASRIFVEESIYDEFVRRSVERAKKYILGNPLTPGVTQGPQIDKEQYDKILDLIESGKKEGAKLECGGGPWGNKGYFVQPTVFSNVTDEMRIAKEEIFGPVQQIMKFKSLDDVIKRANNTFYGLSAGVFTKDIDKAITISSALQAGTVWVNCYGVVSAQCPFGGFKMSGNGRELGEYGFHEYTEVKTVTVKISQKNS
# HPGD block – blocks human HPGD enzyme activity; 150,000 tested, 4.3% active; P15428; Potency, µM, hits mostly inhibitors; purified HPGD, NADH fluorescence kinetic, PGE2 substrate; active = well fitted inhibition curve with a large enough effect, not every such curve was filed as active; inconclusive = small, poorly fitted or top-dose-only effect, or another doubt; inactive = no such curve, though single readings can be large or run the other way
# Target sequence (P15428 whole entry, looked up): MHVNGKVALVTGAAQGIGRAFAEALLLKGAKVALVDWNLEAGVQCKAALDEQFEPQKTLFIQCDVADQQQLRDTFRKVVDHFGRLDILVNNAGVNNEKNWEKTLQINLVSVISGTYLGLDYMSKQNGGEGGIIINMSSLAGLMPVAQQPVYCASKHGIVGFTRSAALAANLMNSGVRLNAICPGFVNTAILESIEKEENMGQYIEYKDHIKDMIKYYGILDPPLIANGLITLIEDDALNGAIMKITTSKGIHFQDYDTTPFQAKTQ
#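 NADH formation kinetics: reaction with 30 uM PGE2 and 1 mM NAD+ (final), 20 nM enzyme, Tris-HCl pH 8 with Tween 20, after 15 min compound preincubation at room temperature. Fluorescence change, last versus first of five reads.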
# IMPase inh – IMPase inhibition in cells | CHO-M1 cells, IP1 accumulation, HTRF TR-FRET ratio | inhibition (IP1 accumulation), % at 46.1 µM | 120,000 tested, under 10 active; active = well fitted curve in the direction sought with a large enough effect in the signal ratio, not every such curve was filed as active; inconclusive = small, poorly fitted or top-dose-only effect, or a change in a side signal; inactive = no such curve, though single readings can be large or run the other way; the % refers to the signal ratio;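 note: cells stimulated with carbachol in lithium chloride buffer; higher means more IMPase inhibition seen as more IP1 and lower FRET ratio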
#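 The IP-One HTRF competitive assay in carbachol-stimulated CHO-M1 cells quantifies cellular IP1. Compounds spanned up to 46 uM final, and activity is expressed as AC50 from concentration-response fits of the ratio and donor data.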
# IMPase Li cell – IMPase inhibition in cells with lithium potentiation; CHO-M1 cells, IP1 TR-FRET (IP-One), carbachol + lithium; Potency, µM (series often up to 59.4 µM), hits mostly inhibitors; 210,000 tested, 0.35% active; AID 1457;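 note: IP1 builds up when IMPase is blocked and the TR-FRET signal falls; nearly all actives have a fitted effect of over 50% in size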
#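 IP1 accumulation measured by competitive TR-FRET in lysed CHO-M1 cells after 30 min compound exposure at 37C, with a small lithium addition to potentiate weak responses. Hill-equation AC50 from ratio and donor-channel data.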
# Hits are given with their value; . = inactive; ? = inconclusive; / = not tested or not shown; [ ] = dose if it differs, or a comment. Compounds with a hit are over-represented: about 9.4% of the library has one in this group of screens. Unless noted, calls come from the whole dose curve; as a rule, active = well fitted curve in the direction sought with a large enough effect; inconclusive = small, poorly fitted or top-dose-only effect, or another doubt; inactive = no such curve, though single readings can be large; an effect the other way counts as inactive or inconclusive.
SMILES,HTT aggregate,HTT ATP protect,ALDH1A1 inh,HPGD block,IMPase inh,IMPase Li cell
Cc1cc(C(=O)CSc2nnc(C3COc4ccccc4O3)n2C)c(C)n1-c1ccc(F)cc1 (centres undefined),?,.[10 µM],?,28µM,.,.
CCOC(=O)C1CCN(C(=O)c2ccc3c(c2)OCO3)CC1,.,.[0.074 µM],.,.,.,.
C=C(C)COc1ccc(-c2[nH]ncc2-c2ccc(Br)cc2)c(O)c1,?,/,.,.,/,.
O=C(O/N=C1\CCCCC1c1ccc([N+](=O)[O-])cc1[N+](=O)[O-])c1c(F)cccc1F (centres undefined),.,.,18µM,.,.,.
CCOc1ccc(C(=O)CCNC(Cc2cnc[nH]2)C(=O)O)cc1 (centres undefined),.,.,1.6µM,.,.,.
CC1(OC(=O)c2cnc3ccccc3n2)C(=O)C=C2C=C3CCCN3C=C2C1=O (centres undefined),/,.[10 µM],.[13.5 µM],.,/,.
N#Cc1cccc(NC(=O)N2CCC(c3nc4c(nnn4Cc4cccc(Cl)c4)c(=O)[nH]3)CC2)c1,.,.,.,10µM,.,.
COCCn1c(=O)c(-c2cccc(C#N)c2)nc2cnc(N3CCOCC3)nc21,/,.,?,/,/,.
Cc1ccc2c(n1)sc1c(-c3ccccc3)c(C#N)c(N)nc12,12.6µM,.,.,/,?,/
N#CC(=C=[N-])C1=C(C#N)C(c2ccccc2F)C([n+]2ccccc2)C(O)(C2CC2)N1 (centres undefined),.,.,.,.,?,12.6µM
Cn1c(-c2cccc([N+](=O)[O-])c2)cnc1NCc1cccc([N+](=O)[O-])c1,.[9.22 µM],.[10 µM],4.74µM,/,/,.
COc1ccccc1C1CC(=O)Nc2cc3c(cc21)OCCO3 (centres undefined),.,.[10 µM],?,31.6µM,.,.
Cn1c(=O)c2c(nc(N3CCCCC3)n2CCSc2nc3ccccc3o2)n(C)c1=O,/,.[0.074 µM],/,/,/,/
CC12CCC(c3c(C(=O)Nc4nccs4)nn(-c4ccccc4)c31)C2(C)C (centres undefined),.,.,3.98µM,.,.,.
O=C(CNCCC1=CCCCC1)Nc1ccccc1N1CCCCC1,.,.[1.9 µM],9.5µM,?,.,.
Cc1onc(-c2ccccc2Cl)c1C(=O)OCN1C(=O)c2ccccc2C1=O,.,.,.,11µM,.,.
O=[N+]([O-])c1cc2c(cc1/C=N\NS(=O)(=O)c1ccccc1)OCO2,.,.[10 µM],1.6µM,.,.,.
Cc1cc(C)c(OCC(=O)Nc2ccc3c(c2)OCO3)cc1C,.,.[10 µM],?,.,.,10µM
CCC(C)/C(C)=N/NC(=O)c1cn(-c2ccccc2)nc1-c1ccccc1 (centres undefined),.,.[10 µM],6.3µM,.,/,.
COC(=O)N1CCC2(CCCN(Cc3ccccc3)C2)CC1,/,.,?,.,/,.
Cc1cccc(Nc2ccccc2C(=O)O)c1C,.,.,.,.,.,.
N#CCCN(Cc1cccnc1)C(=S)NCc1ccco1,.,.,18µM,/,/,.
S=c1[nH]nc(-c2cccnc2)n1-c1ccccc1,.,.[10 µM],7.9µM,.,.,.
CCN1C(=O)/C(=C/c2ccc(C)o2)N(C)C1=S,?,.[10 µM],1.6µM,?,.,.
O=C(/C=C/c1ccccc1)/C=C/c1ccccc1,.,.[0.074 µM],31.6µM,.,/,.
SMILES,HTT aggregate,HTT ATP protect,ALDH1A1 inh,HPGD block,IMPase inh,IMPase Li cell
O=S(=O)(CCSc1nc2ccccc2o1)c1nc2ccccc2s1,?,?,0.282µM,.,.,.
CCCOc1ccc(C2c3c(oc4ccccc4c3=O)C(=O)N2CCCN2CCOCC2)cc1 (centres undefined),.,.,8.9µM,.,.,.
CCCCCn1c(=N)n(CC(O)COc2cccc(C)c2)c2ccccc21 (centres undefined),/,/,/,/,.,/
COc1ccc(-c2cn(-c3ccc(OC)cc3)c3[n+]2-c2ccccc2CC3)cc1,?,.[10 µM],?,.,.,.
C/C=C/C(=O)Nc1nnc(-c2ccccc2C)s1,.[9.22 µM],.[10 µM],.,/,/,10µM
Cc1ccc(S(=O)(=O)Nc2ccc(NC(=O)CN3CCCCC3)cc2)cc1,.,.,.,.,.,.
N[C@H](C(=O)O)[C@H]1C[C@H]1C(=O)O,/,.,.,/,/,.
NS(=O)(=O)c1ccc(N=Nc2cc3ccccc3c(C(=O)O)c2O)cc1,/,.[10 µM],.[13.5 µM],.,/,.
CCn1c2ccccc2c2nnc(SCCN3CCCCC3)nc21,/,/,/,/,.,/
N#CCCN(CCC#N)C(=S)NC1CC2C=CC1C2 (centres undefined),.[9.22 µM],.[10 µM],.,/,/,/
CCOC(=O)c1ccc(N=C2SC(C(=O)Nc3ccccc3)CC(=O)N2C)cc1 (centres undefined),/,/,/,/,.,/
CC1(C)CC(=O)C(N=Nc2cc(Cl)c(Cl)c(Cl)c2)=C(O)C1,.,.[10 µM],5.01µM,.,.,.
CC(C)(C)c1cc2c(O)c(c1)Cc1cc(C(C)(C)C)cc(c1O)Cc1cc(C(C)(C)C)cc(c1O)Cc1cc(C(C)(C)C)cc(c1O)Cc1cc(C(C)(C)C)cc(c1O)Cc1cc(C(C)(C)C)cc(c1O)Cc1cc(C(C)(C)C)cc(c1O)Cc1cc(C(C)(C)C)cc(c1O)C2,/,.[10 µM],.[13.5 µM],.,/,.
CCCNC(=O)c1noc2c1CCc1cc(OC)ccc1-2,.,.,?,/,/,.
COc1cc(Cl)c(C)cc1NC(=O)c1ccc(NS(=O)(=O)c2ccc(F)c(F)c2)cc1,.,.[10 µM],?,/,/,5.6µM
CN1CCS/C1=C/C=C1/SC(=S)N(Cc2ccccc2)C1=O,.,.[10 µM],1µM,.,/,.
NC(=O)CC[C@@H]1NC(=O)[C@H](CO)NC(=O)c2cc([N+](=O)[O-])cc(I)c2NCC[C@@H](C(N)=O)NC(=O)[C@H](Cc2ccc(O)cc2)NC1=O,.,/,3.5µM,.,/,.
COc1cccc(C2=CC(c3ccccc3)n3ncnc3N2)c1 (centres undefined),.,.,?,?,.,?
Cn1cc(Br)c(-c2cccc(NC(=O)CCCC(=O)O)c2)n1,.[9.22 µM],.[10 µM],.,/,/,/
CC(C)N1CSC(=S)N(Cc2ccccc2)C1,.,.,?,/,/,.
COC(=O)c1ccccc1NC(=S)NC(=O)c1ccccc1,.,.,?,?,.,.
N=C1S/C(=C\c2ccc(-c3ccccc3C(=O)O)o2)C(=O)N1c1ccc2c(c1)OCO2,.,.,11µM,/,/,.
COc1ccc2nc(SCC(=O)N3CCCCCC3)c(C#N)cc2c1,.,.[10 µM],12.6µM,?,.,.
COc1ccc(C(=S)N2CCN(c3cccc(Cl)c3)CC2)c(OC)c1,.,/,20µM,/,/,.
Cc1ccc(C2CC(=O)Oc3c(C(C)C)ccc(C)c32)cc1 (centres undefined),/,.,.,.,/,.
CC(C)CCn1c(SCCc2ccccc2)nc2c1c(=O)[nH]c(=O)n2C,.,.,6.3µM,?,.,.
O=C(Nc1ccc2c(c1)nc1n2CCSC1)c1ccccc1,.,.[0.074 µM],22µM,.,.,.
COc1ccccc1C(=O)CSc1n[nH]c(N)n1,.,.,11.2µM,.,.,.
COc1ccc(/C=C/C(=O)NC(=S)Nc2ccc(S(=O)(=O)Nc3cc(OC)ncn3)cc2)cc1,.,.,28.2µM,/,/,.
CCn1c(COc2ccc(C)cc2)nnc1SCC(=O)Nc1ccc(S(N)(=O)=O)cc1,.,.,22.4µM,.,.,.
